# Assay results as given in article PMC4552634, “A New Set of Chemical Starting Points with Plasmodium falciparum Transmission-Blocking Potential for Antimalarial Drug Discovery” (PLoS ONE, 2015).
# Where two headings read alike, the source gives them in different places. About 3,200 (25%) of roughly 13,000 compounds showed an effect of 50% or more. The list shows a part of the results.
# Test system: P. falciparum stage V gametocytes
# Set-up: BacTiter-Glo ATP luminescence viability of purified stage V gametocytes in 384-well plates, per cent inhibition versus DMSO
# Conditions: 48 h, 5 µM, inhibitor
Compound,% Inhibition [%],% Inhibition (% Inhibition) [%]
Cc1cc(CNC(=O)c2ccc(-c3ccc(-c4nc5cc(C(F)(F)F)ccc5[nH]4)s3)cc2)on1 [TCMDC-132481],-11.54,
COc1ccc(CNCc2ccc(F)cc2)cc1-c1cccc(S(=O)(=O)NCCN2CCCC2)c1 [TCMDC-132223],101.2,
CCN(CC)CCCC(C)Nc1cc(C=Cc2ccc([N+](=O)[O-])cc2)nc2ccc(OC)cc12.O=P(O)(O)O (centres unmarked) [TCMDC-124247],98.87,
O=S(=O)(Nc1cccc(CCN2CCCCC2CCN2CCCC2)c1)c1ccc2ccccc2c1 (stereo not drawn) [TCMDC-134091],64.43,
CCCCCCCCCC(=O)NCC1CC(Br)=NO1 (stereo not drawn) [TCMDC-137735],4.616,
COc1ccc(-c2cccc(NC(=O)c3ccc(F)cc3)c2)cc1CN1CCCN(C)CC1 [TCMDC-132607],5.891,
Cc1ncccc1-c1cccc2c(NC(=O)Nc3ccc4nccc(N5CCN(C)CC5)c4c3)cccc12 [TCMDC-139369],-6.373,
O=C(c1cccs1)N1CCN(c2ccc([N+](=O)[O-])c(NC3CC3)c2)CC1 [TCMDC-123877],88.85,
CC(C)(C)C(Cn1ccnc1)NCc1cn[nH]c1-c1ccc(-c2ccccc2)cc1 (stereo not drawn) [TCMDC-124639],18.54,
CS(=O)(=O)NCCCNCc1ccc(-c2ccc(-c3nc4ccc(F)cc4[nH]3)s2)cc1 [TCMDC-133084],18.31,
COc1ccc(-c2cnc3[nH]cc(-c4ccc(C(=O)O)cc4)c3c2)cn1 [TCMDC-136213],14.9,
Oc1ccc(CCNCCCCCCNCCc2ccc(Cl)c3ccccc23)cc1O [TCMDC-131271],123.4,
c1ccc(CNc2cc(-c3ccccn3)nc(-c3ccccn3)n2)cc1 [TCMDC-125421],-1.689,
CCNc1cc(C)nc(Nc2ccc(NS(=O)(=O)c3cc(OC)ccc3OC)cc2)n1 [TCMDC-124953],-19.07,
CCOc1cc(C=NNc2nc(C)cc(-n3nc(C)cc3C)n2)ccc1O [TCMDC-124094],92.61,
CCN(CC)CCN(Cc1ccc(-c2ccc(C(F)(F)F)cc2)cc1)C(=O)Cn1c(CCc2cccc(F)c2F)nc(=O)c2cc(C)ccc21 [TCMDC-141014],48.99,
Cc1ccc(-c2cncc(-c3cc(NC4CCN(Cc5ccccc5)CC4)nc(-c4ccccc4)n3)c2)cc1 [TCMDC-125588],17.17,
CN1CCN(c2cc(-c3cccc(C(F)(F)F)c3)nc(-c3ccncc3)n2)CC1 [TCMDC-125413],29.7,
O=C(NCCc1ccccc1F)c1ccc(N2CCN(c3ccncc3)CC2)cn1 [TCMDC-135154],-6.834,
CCCC(C)NC(=O)[C@H](CC1CCCCC1)NC(=O)c1ccc(O)c(-c2ccc(OC)cc2)c1 (stereo partly drawn) [TCMDC-140801],27.46,
CC[C@H](NC(=O)c1c(CC2CCN(CC(C)=O)CC2)c(-c2ccccc2)nc2ccccc12)c1ccccc1 [TCMDC-141946],44.22,
Cc1cc2c(cc1C(F)(F)F)N(C(=O)Nc1ccc(OCCN(C)C)c(C(F)(F)F)c1)CC2 [TCMDC-139850],18.6,
Cc1ccc(-c2ccc(NC(=O)N3CCc4cc(Br)c(N5CCN(C)CC5)cc43)cc2)cn1 [TCMDC-139294],-24.43,
Cc1c(CNCCCNc2nc3ccccc3[nH]2)[nH]c2cc(Cl)cc(Cl)c12 [TCMDC-139964],2.559,

Compound,% Inhibition [%],% Inhibition (% Inhibition) [%]
CC(C)(CNC(=O)[C@@H]1CCCN(CCOc2ccc(F)c(F)c2)C1)c1nc(-c2ccc(Cl)c(O)c2)c(-c2ccncc2)[nH]1 [TCMDC-141137],11.15,
c1cnc2ccc(NCc3ccc(-c4ccc(CNC5CCCC5)cc4)cc3)cc2c1 [TCMDC-140727],45.47,
CCCNC(=O)c1cncc(-c2cccc(CNC3Cc4ccccc4C3)c2)c1 [TCMDC-134220],-28.4,
CCN(CC)CCN(Cc1ccc(-c2ccc(C(F)(F)F)cc2)cc1)C(=O)Cn1c(CCc2cccc(F)c2F)cc(=O)c(C)c1C [TCMDC-141148],40.01,
Cc1cc(Nc2cc(Cl)cc(Cl)c2)nc(N)n1 [TCMDC-123780],13.41,
CCn1c(-c2nonc2N)nc2c(-c3ccc(CO)o3)ncc(OCCCN)c21 [TCMDC-133807],-40.81,
CCC(C)NC(=O)Cn1c2ncccc2c(=O)n1-c1ccc(C)cc1 (stereo not drawn) [TCMDC-124738],-0.9664,
Nc1cccc(CNCc2ccc(-c3ccc(-c4nc5ccccc5[nH]4)s3)cc2)c1 [TCMDC-132927],-10.94,
COc1cc2nc(N(C)C3CCN(Cc4ccccc4)CC3)nc(N)c2cc1OC [TCMDC-131894],19.02,
CN(C)S(=O)(=O)c1cc(-c2ccc3nccc(-c4cccc(S(N)(=O)=O)c4)c3c2)cnc1N [TCMDC-134230],96.42,
S=C(Nc1ccc2c(c1)OCCO2)NC1CCC(CN2CCC(c3c[nH]c4ccccc34)CC2)CC1 (centres unmarked) [TCMDC-140205],,-9.163
COC(=O)c1sccc1NC(=S)NC1CCC(CN2CCC(c3c[nH]c4ccccc34)CC2)CC1 (centres unmarked) [TCMDC-140184],,87.69
O=C(Nc1ccc(Cl)cc1)Nc1cccc(-c2cc(CNCCc3ccccc3)oc2-c2ccncc2)c1 [TCMDC-135557],-5.534,
CC[C@H](N=C(Nc1ccc(-c2ccccc2)cc1)Nc1ccc(C#N)cc1O)c1ccccc1 [TCMDC-140209],-62.75,
O=C(/C=C/c1ccc(Cl)c(Cl)c1)NCCCCCN1CCCC(C(=O)Nc2ccc(Cl)c(Cl)c2)C1 (centres unmarked) [TCMDC-136126],74.26,
CN(C)CCN(C)C(=O)c1cc(-c2ccncc2)c(-c2ccc(Cl)c(O)c2)o1 [TCMDC-141393],-25.23,
CCc1ccc(NC(=O)c2cccc(CN3CCCN(Cc4cccc(O)c4)CC3)c2)cc1 [TCMDC-135989],-33.27,
O=C(/C=C/c1ccc(Cl)c(Cl)c1)NCCCCCN1CCC(NC(=O)c2ccc(F)cc2F)CC1 [TCMDC-135842],-11.69,
CCOc1ncccc1CN1CCC(N2CCc3cc(NC(=O)c4cc(C)on4)ccc32)C1 (stereo not drawn) [TCMDC-135086],-27.43,
CN(CCCCNC(=O)c1cc2ccccc2[nH]1)C1CC2(CCN(C(=O)OC(C)(C)C)CC2)c2ccccc21 (centres unmarked) [TCMDC-132884],36.87,
O=S(=O)(NCCN1CCCC1)c1ccc(-c2cccc(CNCc3ccc(F)cc3)c2)s1 [TCMDC-132273],98.81,
COc1cccc(OC)c1CN1CCC(N(C)CCCCCCCCCN2CCC(OC(=O)Nc3ccccc3-c3ccccc3)CC2)CC1 [TCMDC-134690],126.7,
OCC1CCN(Cc2ccc(-c3cccc(-c4nc5ccc(C(F)(F)F)cc5[nH]4)c3)cc2)CC1 [TCMDC-133130],-16.83,
CCCCCCCN1CC[C@@H](CCCc2ccnc3ccc(OCCN4CCOCC4)cc23)[C@@H](CC)C1 [TCMDC-139815],43.2,

Compound,% Inhibition [%],% Inhibition (% Inhibition) [%]
c1ccc(Oc2ccc(Nc3ccnc4cc(-c5ccc(CN6CCNCC6)o5)ccc34)cc2)nc1 [TCMDC-138421],97.92,
Cc1ccc(NC(=O)NCCCCCN2CCC(c3c[nH]c4ccccc34)CC2)cc1I [TCMDC-139200],66.97,
COc1cc(OC)c(NC(=O)C2c3ccccc3C(=O)N(C)C2c2cccs2)cc1Cl (centres unmarked) [TCMDC-125447],95.47,
O=C1COc2cc(Cl)c(CNC3CCN(CCc4ccnc5c(F)cc(F)cc45)CC3)nc2N1 [TCMDC-141732],-3.632,
S=C(Nc1ccc2c(c1)OCCO2)NC1CCC(CN2CCC(c3c[nH]c4ccccc34)CC2)CC1 (centres unmarked) [TCMDC-140187],,28.79
CC(=O)C1(c2ccccc2)CCN(CCC2(c3ccc(Cl)c(Cl)c3)CN(C(=O)Nc3cccc(C(F)(F)F)c3)CCO2)CC1 (centres unmarked) [TCMDC-135342],34.05,
O=C(/C=C/c1ccc(Cl)c(Cl)c1)NCCCCCN1CCC(C(=O)Nc2cccc(Cl)c2)CC1 [TCMDC-136120],-13.38,
Cc1[nH]c(C)c(-c2ccc(Oc3cccc(OC(F)(F)F)c3)cc2)c(=O)c1Cl [TCMDC-137389],30.57,
O=C(CCc1cnc[nH]1)Nc1cccc(-c2cccc(-c3nc4ccccc4[nH]3)c2)c1 [TCMDC-132151],78.34,
Nc1nccc2ccc(-c3cccnc3)cc12 [TCMDC-136599],30.25,
COc1ccc(NC(=O)c2csc(-c3cc(NC(=O)c4ccnc(N5CCCC5)c4)ccc3C)c2)cc1N1CCN(C)CC1 [TCMDC-136374],23.12,
CCCN1CCN(CCCNC(=O)c2cc3c(-c4ccc(Cl)cc4)nn(C)c3s2)CC1 [TCMDC-124731],12.34,
C[C@@H]1CN(C(c2cccc(O)c2)c2cccc(C(=O)N(C)c3cccc(F)c3)c2)[C@@H](C)CN1C(c1cccc(O)c1)c1cccc(C(=O)N(C)c2cccc(F)c2)c1 (some centres unmarked) [TCMDC-137248],-16.24,
Cc1nn(C2CCS(=O)(=O)C2)c(C)c1C1Nc2ccccc2C(=O)N1Cc1ccc2c(c1)OCO2 (centres unmarked) [TCMDC-125241],62.63,
COc1ccc2nccc(N(C)CC3(O)CCN(CCc4ccc5c(c4)NC(=O)CS5)CC3)c2n1 [TCMDC-141472],49.29,
OC[C@H](Nc1nc(C(Oc2ccccc2)c2ccccc2)nc2[nH]ncc12)c1ccccc1 (some centres unmarked) [TCMDC-136552],43.31,
Cc1cc(-c2ccc(Cl)cc2)c2c(N)c(C(=O)Nc3ccc(F)cc3)sc2n1 [TCMDC-124117],40.98,
C=C(C)CSc1nc2c(c(=O)n1Cc1ccco1)C1(CCCCC1)Cc1ccccc1-2 [TCMDC-123895],6.726,
CNc1nc(N/N=C/c2cc3c(cc2[N+](=O)[O-])OCO3)nc(Nc2cccc(C(F)(F)F)c2)n1 [TCMDC-124216],15.24,
COc1ccc(NC(=O)[C@H](Cc2ccccc2)Nc2cc(C)nc(NCc3ccccc3C)n2)cc1 [TCMDC-134904],-26.59,
COc1ccc(C=CC(=O)Nc2ccc(N3CCCC3)cc2)cc1 [TCMDC-125750],-68.82,
Cc1cnc(CNCc2ccc(S(=O)(=O)Nc3ccc(Oc4cccc(Cl)c4)cc3)cc2)cn1 [TCMDC-136202],-12.09,
COC(=O)c1sccc1NC(=S)NC1CCC(CN2CCC(c3c[nH]c4ccccc34)CC2)CC1 (centres unmarked) [TCMDC-140202],,68.17
